Measurements reported in PubChem BioAssay AID463173 (ICCB-Longwood Screening Facility, Harvard Medical School, 2010).
Hit rate of the full screen: of about 52,000 compounds, about 1,700 (3.3%) were called active. Only a selection was taken, and actives are over-represented in it overall. Unmarked numbers belong to inactive results. Rule as the data show it: active = survival mostly below about 52% (no sharp cut-off); inactive = mostly above about 56%.

Test system: Wild type
Assay: growth inhibition of S. aureus wild type versus tarO mutant, primary screen, teichoic acid synthesis inhibitors, RN4220, OD600 (AID 463173)
Settings: S. aureus RN4220 wild type/DeltatarO growth, OD600, 18 h, stronger effect = lower value, screened at 18.75 µg/mL (by protocol)

Row | SMILES | survival
1 | COc1ccc(NC(c2nnc(-c3ccccc3)o2)c2ccccc2F)cc1Cl (stereo not given) | 65%
2 | Cc1ccc(-c2onc(C)c2C)cc1S(=O)(=O)NCc1cccs1 | 119%
3 | CC(C)c1ccc(C(=O)CC2(O)C(=O)N(CCc3ccccc3)c3ccc(Cl)cc32)cc1 (stereo not given) | 33%
4 | CCC(=O)Oc1c(Sc2ccc(Cl)cc2)c(C)nn1C(C)(C)C | 60%
5 | Cc1cccc(CNC(=O)C2CCN(c3nc4ccc(Cl)cc4[nH]3)CC2)c1 | 79%
6 | CCN(CC)c1ccc(C(=O)N2CCC(c3ccncc3)CC2)cc1 | 85%
7 | CN(Cc1ccccc1)S(=O)(=O)c1ccc(F)c(C(=O)Nc2ccccc2C(F)(F)F)c1 | -6% (active)
8 | CN(C)CCCN(C(=O)c1ccc(Br)s1)c1nc2ccc(F)cc2s1 | -6% (active)
9 | COc1ccc(OCc2nc3ccccc3n2C(C)C)cc1 | 102%
10 | COc1cccc(NS(=O)(=O)c2ccc3[nH]cc(C(=O)NCCc4ccc(C)cc4)c(=O)c3c2)c1 | 124%
11 | Cc1cc(C)c(NS(=O)(=O)c2ccc3c(c2)NC(=O)CCS3)c(C)c1 | 60%
12 | CCOc1ccc(-n2c(SCC(=O)N3CCCCC3)nc3c([nH]c4ccccc43)c2=O)cc1 | 94%
13 | Cc1cccc(CNC(=O)Cn2ccc3cc(S(=O)(=O)N4CCCCCC4)ccc32)c1 | -6% (active)
14 | COc1ccc(NC(=O)C2CCN(C(=O)c3sc4nc[nH]c(=O)c4c3C)CC2)c(OC)c1 | 81%
15 | CC(CNC(=O)c1cc2cc(S(=O)(=O)N3CCCCC3)ccc2n1C)c1ccccc1 (stereo not given) | 55%
16 | COc1ccc(N2CCN(c3ncccc3-c3nc(-c4ccccc4C)no3)CC2)cc1 | 87%
17 | CCC(Sc1ncnc2sc3c(c12)CCCC3)C(=O)OCC(C)C (stereo not given) | -3% (active)
18 | CCCOc1ccc(OC(=O)c2sc3ncn(Cc4cccc(F)c4)c(=O)c3c2C)cc1 | 56%
19 | Cc1ccc(CNc2nc3ccccc3c3nc(-c4cccc(C)c4)nn23)cc1 | 26%
20 | CC(=O)c1cc(-c2ccccc2)n(CCC(=O)Nc2ccc(C)cc2C)c1C | 85%
21 | O=C(Nc1ccc(N2CCOCC2)c(C(=O)O)c1)c1ccc(Br)cc1 | 0% (active)
22 | CC(C)c1ccc(OCC(=O)Nc2cc(-c3nc4ncccc4o3)ccc2Cl)cc1 | 128%

Row | SMILES | survival
23 | Cc1ccc(-n2nc(CO)c(C(=O)NCCC(C)C)n2)cc1C | 116%
24 | COc1ccc(-c2cc(NCc3ccc(F)cc3)n3cnnc3n2)cc1 | 72%
25 | CCC(Sc1ncc(S(=O)(=O)c2ccc(Cl)cc2)c(=O)[nH]1)C(=O)Nc1ccc(OC)cc1 (stereo not given) | 96%
26 | CC(C)N(C(=O)Cn1nnc2ccccc21)C(C(=O)NCc1ccco1)c1ccccc1 (stereo not given) | 101%
27 | COc1ccc(-n2ncc3c(NC(C)(C)CO)ncnc32)cc1 | 59%
28 | c1ccc(CNc2nc3ccccc3c3nc(-c4ccccc4)nn23)cc1 | 67%
29 | Oc1ccc(Br)cc1C=Nc1cccc(-c2nc3ccccc3o2)c1 | 111%
30 | Cc1ccccc1C(=O)Nc1ccccc1-c1nc(-c2ccccc2)no1 | 95%
31 | O=C(CSc1nc2c([nH]c3ccccc32)c(=O)n1-c1ccc(F)cc1)NCc1ccco1 | 88%
32 | Cc1ccc(-c2nc(S(=O)(=O)c3ccc(Cl)cc3)c(N3CCCCC3)o2)cc1 | 5% (active)
33 | COc1ccccc1C(=O)CC1(O)C(=O)N(CC(N)=O)c2ccccc21 (stereo not given) | 65%
34 | Cc1ccc(CNCc2c(C(=O)O)n(Cc3ccccc3C)c3cc(C)ccc23)cc1 | 63%
35 | COc1ccc(CNc2nc(-c3ccc(Cl)cc3)cc(C(F)(F)F)n2)cc1 | -4% (active)
36 | CCc1ccc(C(=O)CC2(O)C(=O)N(CCc3ccccc3)c3ccc(Br)cc32)cc1 (stereo not given) | 36%
37 | O=C(/C=C/c1cn(CC(O)CN2CCCCCC2)c2ccccc12)c1ccccc1 (stereo not given) | 67%
38 | CCOC(=O)c1ccc(NC(=O)CN2c3ccccc3S(=O)(=O)c3ccccc32)cc1 | 121%
39 | Cc1cccc(-c2nc(CSCC(=O)N3CCN(c4cccc(C)c4C)CC3)c(C)o2)c1 | 0% (active)
40 | Clc1ccccc1CSc1nnc(C2CCNCC2)o1 | 95%
41 | Cc1ccc(S(=O)(=O)c2nc(-c3ccco3)oc2SC(C)C)cc1 | 49%
42 | Cc1oc(-c2ccc(C(=O)NCc3ccccc3)cc2)nc1CN1CCc2ccccc21 | 80%
43 | COc1ccc(CNC(=O)CCc2c(C)c3cc4c(C)coc4c(C)c3oc2=O)cc1OC | 82%
44 | O=C1CC(c2ccccc2)Cc2[nH]c(=O)c(C(=O)Nc3cccc(Cl)c3)cc21 (stereo not given) | 0% (active)

Row | SMILES | survival
45 | N#CC1=C(N)SC(N)=C(C#N)C1c1cc2c(cc1Cl)OCO2 | 112%
46 | COc1cc(C2c3c(-c4c(C)cc(C)cc4O)n[nH]c3C(=O)N2Cc2ccco2)cc(OC)c1OC (stereo not given) | 98%
47 | CCCCN(CCCC)C(=O)c1cc2c(=O)n3cccc(C)c3nc2s1 | -2% (active)
48 | Cc1cc2ncn(CCC(=O)Nc3ccccc3F)c2cc1C | 105%
49 | COc1nc(C)c(/C=C/C(=O)N(C(=O)NC2CCCCC2)C2CCCCC2)c(OC)n1 | 101%
50 | Cc1ccc(NC(=O)CCCn2nc(C)c3c(C)n(-c4ccccc4)nc3c2=O)c(Cl)c1 | 113%
51 | Cc1ccc(CCNC(=O)c2cc3c(s2)-c2ccccc2OC3)cc1 | 95%
52 | Cc1ccccc1CN1C(=O)C(O)(c2c[nH]c3ccccc23)c2cc(Cl)ccc21 (stereo not given) | -11% (active)
53 | CN(Cc1ccco1)C(=O)c1ccc2c(c1)N(Cc1ccccc1F)C(=O)c1ccccc1S2 | 115%
54 | Cc1ccc(CNC(=O)c2cnn3c(C)c(Cc4c(F)cccc4Cl)c(C)nc23)cc1 | 65%
55 | CCCCN(CCCNC(=O)CN1N=C(c2ccc(C)cc2)CCC1=O)c1ccccc1 | 101%
56 | Cn1c(=O)n(C)c2cc(N3CCOCC3)c(NS(=O)(=O)c3ccc(Cl)cc3)cc21 | 93%
57 | Cc1nn(C(=O)c2ccc(Br)cc2)c(C)c1S(=O)(=O)N1CCOCC1 | 71%
58 | O=C(Cn1cc(S(=O)(=O)Cc2ccccc2Cl)c2ccccc21)NCCc1ccccc1 | 65%
59 | Cc1cccc(C)c1OCCn1c(CCNC(=O)C2CCCCC2)nc2ccccc21 | 65%
60 | CCCOc1ccc(C2c3c(-c4ccccc4O)n[nH]c3C(=O)N2Cc2cccnc2)cc1 (stereo not given) | 3% (active)
61 | COc1ccc(CC(=O)N(Cc2nc(-c3ccc(C)cc3)no2)C(C)C)cc1 | 33%
62 | Cc1sc(NC(=O)C2c3ccccc3Oc3ccccc32)c(C(=O)OC(C)C)c1C | 62%
63 | Cc1ccc(Cl)cc1N(C)C(=O)c1noc2c1CCCCC2 | 65%
64 | CCCCN(c1ccccc1)c1ncnc2c1cnn2-c1cccc(C)c1 | 68%
65 | Cc1cn(C)c(CC(=O)NCc2cccc(Cl)c2)c1C(=O)O | -3% (active)
